Hits are enriched below; roughly 7.4% of the tested compounds scored in any of these assays.
KinaseGlo FLuc: blocks Kinase-Glo luciferase, a counter-screen artifact; Q27757; Kinase-Glo luciferase, ATP luminescence, 8 min; actives 0.28% (n = 200,000); Potency, µM (doses to about 38.3 µM), inactives show at the highest dose activity change, negative = inhibition, actives largely listed as inhibitors; further: on the % scale 0 is the no-effect control and ±100 the full control effect; nearly all actives have a fitted effect of over 60% in size
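Luminescence was the read-out, taken after 8-minute incubation at ambient temperature. Luciferase turned over luciferin with 10 uM ATP in imidazole pH 7.2 buffer containing KCl, MgCl2, Tween 20 and BSA.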
SMN2 splice up: increases expression of the SMN2 splice variant; HEK293 SMN2-luciferase splicing reporter, luminescence, 30-36 h; Potency, µM (doses to about 46.1 µM), inactives show at the top dose activity change, positive = activation, most hits filed as activators; actives 2.8% (n = 210,000); further: % of control where 0% means no effect; nearly all actives have a fitted effect of over 55% in size
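qHTS luciferase splicing reporter: luminescence rises when SMN2 exon 7 is included in transfected HEK293 cells. Compound exposure lasted 30-36 h at 37C, with 4.5 mM final sodium butyrate as control, followed by a ONE-Glo read.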
FLuc counter: counter-screen for miR-21 project: firefly luciferase inhibitors or activators. P08659. purified FLuc, Km substrates, luminescence inhibition. Potency, µM (highest dose often 57.5 µM), for the others: top-dose activity change, negative = inhibition, most hits filed as inhibitors. actives 6.9% (n = 360,000). AID 588342;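 further: plate controls were vehicle for no effect and reference inhibitor for full effect; nearly all actives have a fitted effect of over 55% in size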
Target sequence (P08659 whole entry, looked up): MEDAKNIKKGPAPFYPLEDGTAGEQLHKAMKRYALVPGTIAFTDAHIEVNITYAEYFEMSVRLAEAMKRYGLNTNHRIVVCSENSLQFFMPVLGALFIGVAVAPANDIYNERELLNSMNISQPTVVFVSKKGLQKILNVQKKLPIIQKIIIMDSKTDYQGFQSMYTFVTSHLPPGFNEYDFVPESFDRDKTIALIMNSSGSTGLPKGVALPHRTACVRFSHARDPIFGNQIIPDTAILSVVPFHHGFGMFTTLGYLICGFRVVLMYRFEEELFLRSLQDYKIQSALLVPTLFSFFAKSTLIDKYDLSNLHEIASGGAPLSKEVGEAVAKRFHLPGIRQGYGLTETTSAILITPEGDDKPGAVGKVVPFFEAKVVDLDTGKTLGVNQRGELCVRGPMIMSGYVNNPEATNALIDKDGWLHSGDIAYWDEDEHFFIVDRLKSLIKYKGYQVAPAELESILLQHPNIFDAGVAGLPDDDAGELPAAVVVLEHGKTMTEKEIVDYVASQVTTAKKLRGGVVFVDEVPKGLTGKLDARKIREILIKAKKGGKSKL
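Purified P. pyralis luciferase (10nM final) with 10uM D-luciferin and 10uM ATP (Km levels) in 50mM Tris acetate pH 7.5, 10mM Mg acetate, 0.01% Tween-20, 0.05% BSA; qHTS 6-point titration, ~60 µM downward; luminescence read.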
NPC1 prom act: activates the NPC1 promoter; AID 485313; Huh7 NPC1 promoter luciferase reporter, 24 h; actives 2.4% (n = 320,000); Potency, µM (top dose mostly 9.22 µM), without a hit: at the top dose activation, actives largely listed as activators; further: % of control where 0% means no effect; nearly all actives have a fitted effect of over 60% in size
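Huh7 reporter cells (NPC1 promoter driving luciferase) are dosed with compound for 24 h at 37 °C, 5% CO2; luciferase detection reagent is then added and luminescence measured after 10 min at ambient temperature.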
Rab9 promoter act: activators of Rab9 promoter; Huh7 Rab9 promoter-luciferase reporter, luminescence, 24 h; Potency, µM (highest dose often 9.22 µM), for the others: top-dose activation, negative = inhibition, usual class: activators; actives 2.8% (n = 320,000); further: % of control where 0% means no effect; nearly all actives have a fitted effect of over 60% in size
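Using Huh7 cells stably transfected with Rab9 promoter–luciferase, compounds were incubated 24 h at 37 °C, 5% CO2; luciferase luminescence was read 10 min after reagent addition.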
ELG1 genotoxic: induces genotoxicity in HEK293T cells with luciferase-tagged ELG1. Potency, µM (titrated, usually from 46 µM), for the others: at the top dose activity change, positive = activation, hits mostly activators. HEK293T ELG1-luciferase reporter, luminescence, 16 h. actives 1.3% (n = 330,000). AID 504466; further: % of control where 0% means no effect; nearly all actives have a fitted effect of over 60% in size
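Luminescence read-out: rising ELG1-luciferase signal, reflecting elevated ELG1 protein under genetic stress, flags genotoxic compounds. Cells were treated for 16 hr at 37 °C before ONE-Glo detection.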
The depositor's hits bear a star; ? = inconclusive; · = no result shown; [ ] = remark or other dose. The call rests on the fitted dose curve; in most records, active means well fitted curve in the direction sought with a large enough effect; inconclusive means small, poorly fitted or top-dose-only effect, or another doubt; inactive means no such curve, though single readings can be large; an effect the other way counts as inactive or inconclusive. Potency means the concentration at half of the fitted maximal effect.

SMILES	KinaseGlo FLuc	SMN2 splice up	FLuc counter	NPC1 prom act	Rab9 promoter act	ELG1 genotoxic
O=C(NCCS(=O)(=O)N1CCC2(CC1)OCCO2)c1ccc(F)cc1	·	·	-0.2%	-0.2%	-3.1%	0.8%
O=C(Nc1ccc(Cl)cc1C(=O)NCc1cccnc1)c1ccco1	-0.8%	?	-0.5%	3.9%	-0.1%	-0.6%
CCCCOc1ccc(C(=O)N/C(=C/C=C/c2ccccc2)C(=O)NC)cc1	2.0%	-3.3%	16.9µM*	0.9%	0.4%	1.8%
Cc1ccnc(NC(=O)c2ccc(N3C(=O)CCC3=O)cc2)c1	-21.6%	8.5%	19µM*	?	?	16.1%
Cc1ccc(/C=C/c2onc(C)c2S(=O)(=O)N2CCC(C(=O)Nc3cc(C)ccc3C)CC2)cc1	·	·	3.1%	·	·	·
CC(C)(C)c1ccc(C(=O)NCc2nnc(SCC(=O)NC3CCCCC3)o2)cc1	·	·	19µM*	2.2%	6.6%[1.84 µM]	3.6%
COc1ccc(/C=C/c2nnc(NC(C)=O)s2)cc1	·	·	1.9µM*	1.12µM*	0.126µM*	2.31µM*
COc1ccc(-c2csc(-n3ncc(-c4cccs4)c3N)n2)cc1	-0.5%	-5.7%	4.26µM*	-5.9%	6.4%	1.3%
OC1CCCCC1Sc1nc2ccccc2s1 (stereo not drawn)	-0.7%	-7.6%	16.9µM*	?	?	?
Cc1cc(C(=O)COC(=O)c2ccc[nH]c2=O)c(C)n1-c1ccccc1F	·	·	1.51µM*	0.316µM*	0.398µM*	?
COc1ccc(-n2nc3ccc(N)cc3n2)cc1Cl	·	·	1.51µM*	21.0%	14.1%	?
Nc1nnc(COc2ccc(Br)cc2Br)s1	12.2%	?	8.49µM*	?	?	?
COc1ccc(C(=O)Nc2ccccc2C(=O)O)cc1Cl	-11.3%	-2.1%[1.84 µM]	5.36µM*	?	3.55µM*	?
CCOC(=O)C1CCN(c2nc(N)c3c(N)nc(SCC(=O)O)cc3c2C#N)CC1	·	·	16.9µM*	-4.2%	-1.0%	-1.3%
CC(=O)Oc1ccc2cc(-c3ccccc3)c(=O)oc2c1	·	·	2.39µM*	3.98µM*	?	?
CCOc1ccc(S(=O)(=O)N(CC(=O)NCCSc2ccccc2)c2ccccc2)cc1	·	-6.6%	-4.8%	·	·	·
Cc1ccc(-c2csc(NC(=O)C3=NN(c4ccccc4)C(=O)CC3)n2)cc1	-0.8%	-52.0%	8.49µM*	-7.1%	-28.5%	-12.7%
Fc1ccc(/C=N/Nc2ncnc3nc[nH]c23)cc1F	-26.8%	?	?	29.5%	27.9%	20.6µM*
CN(C)S(=O)(=O)c1ccc(NC(=O)c2ccc3ncsc3c2)cc1	·	·	?	24.4%	14.8%	?
O=Cc1cc(N=Nc2cccc(C(=O)O)c2)ccc1O	-15.4%	15.0%	10.7µM*	?	?	-2.2%
COc1ccc(-n2nc(C(=O)NCC(=O)N3CCN(Cc4ccc5c(c4)OCO5)CC3)c3ccccc3c2=O)cc1OC	0.1%	-10.7%	-2.8%	-7.0%	-2.0%	-15.6%
O=C(O)C/C(=C\c1cc2c(cc1Br)OCO2)c1nc2ccccc2s1	·	·	-6.0%	-1.9%	-6.0%	-0.2%
CCOc1ccc2nc(NC(=O)Nc3ccccc3)sc2c1	0.4%	11.2µM*	0.849µM*	?	1.41µM*	?
C=CCN1C=CC(=O)CC1	·	·	0.8%	-8.4%	-1.5%	3.5%
O=C(N/N=C/C1CC2C=CC1C2)c1ccccc1O (stereo not drawn)	·	·	21.3µM*	-0.3%	-9.3%	0.9%
SMILES	KinaseGlo FLuc	SMN2 splice up	FLuc counter	NPC1 prom act	Rab9 promoter act	ELG1 genotoxic
Cc1cc(Nc2ccc(F)cc2)nc(-n2nc(C)cc2C)n1	·	·	-8.4%	·	·	·
CN(C)c1ccc(/C=N/NC(=O)c2cc(-c3ccc4c(c3)OCO4)n[nH]2)cc1	·	·	12µM*	?	-6.2%	4.3%
O=C(COc1ccc(F)cc1)N1CCC(c2ccccc2)C1 (stereo not drawn)	-5.2%	12.6µM*	19µM*	28.6%	?	?
COC(=O)[C@]1(Cc2ccccc2)N[C@H](CN(C)S(=O)(=O)c2ccc(C(C)(C)C)cc2)[C@@H]2C(=O)N(Cc3ccccc3)C(=O)[C@@H]21	·	·	·	·	·	0.6%
CCN1CCN(C(=O)/C=C/c2ccc(C)cc2)CC1	·	·	-7.8%	11.4%	16.5%	15.3%
N#Cc1ccc(OCC(=O)OCC(=O)NC2CC2)cc1	·	·	·	·	·	0.5%
C(=C\c1ccccc1)/C=N/Nc1ccc2nncn2n1	·	·	-13.0%	?	-3.7%	4.7%
COc1ccc(S(=O)(=O)Nc2cc(S(=O)(=O)N3CCOCC3)ccc2OC)cc1	·	·	·	·	·	0.5%
CCc1nc(SCC(=O)Nc2cccc(C(F)(F)F)c2)c2c(=O)n(C)c(=O)n(C)c2n1	-1.5%	-32.3%	-0.2%	-0.3%	-3.6%	-0.4%
COc1ccc(N2CCN(C(=O)CCC(=O)N3CC(C)Oc4ccc(C)cc43)CC2)cc1 (stereo not drawn)	·	·	-0.1%	-4.1%	5.6%	-11.4%
COc1ccc(C(=O)Nc2cccc(OC(=O)c3ccc(C)c(C)c3)c2)cc1	3.7%	?	10.7µM*	?	23.9%	10.3%
Cc1ccc(-c2cc(C(=O)NCc3cnn(C)c3C)c3ccccc3n2)cc1C	·	?	2.13µM*	·	·	·
CC(C)(C)c1nc(NC(=O)Nc2ccccc2)sc1Br	-0.2%	-3.0%	19µM*	27.8%	?	-5.2%
CCCC1CCC(c2ccc(OCC)cc2)=CC1=O (stereo not drawn)	·	·	6.75µM*	2µM*	3.55µM*	?
COc1ccc(C(=O)NCCn2cc(SCC(=O)Nc3ccc(F)cc3)c3ccccc32)cc1	·	-25.7%	?	·	·	·
CC(=O)Nc1ccc(S(=O)(=O)N(CC(=O)Nc2cc(C)on2)Cc2ccc(F)cc2)cc1	·	·	-2.1%	-2.9%	0.7%	-3.3%
Nc1ccc(N)c([N+](=O)[O-])c1	·	9.8%	·	·	·	·
CC1(C)CC(=O)C(N=Nc2ccc(F)cc2)=C(O)C1	·	·	15.1µM*	-1.0%	21.4%	?
N#C/C(=C\c1ccc(OCc2ccc(Cl)cc2Cl)cc1)c1nc2ccccc2[nH]1	·	-1.7%	-6.9%	·	·	·
Fc1ccc(Cn2ccc(-c3cnc(-c4ccccc4)s3)n2)cc1	-2.2%	-27.5%	10.7µM*	?	3.16µM*	?
Cc1nnsc1C(=O)N/N=C/c1ccccc1	-5.1%	18.5%	-5.8%	0.8%	-1.7%	0.8%
COc1cnc(-c2ccccn2)[nH]c1=O	0.2%	-74.5%	-1.8%	-0.1%	4.3%	5.0%
COc1cccc(C(=O)Nc2cccc(-c3cn4ccsc4n3)c2)c1OC	·	·	15.1µM*	·	·	·
Cc1ccc(-n2nc3ccc(N)cc3n2)c(C)c1	·	·	7.57µM*	1.9%	21.8%	?

Screens as filed in PubChem.
